# Source: PubChem BioAssay
# Sfp inh – blocks B. subtilis Sfp PPTase activity | Biochemical Sfp PPTase activity, qHTS | 3.5% of 310,000 active | Potency, µM, for the others: largest response in the series, negative = inhibition, usual class: inhibitors;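 note: the enzyme is Sfp with the accession as filed and its product quenches rhodamine fluorescence; potency is the fitted concentration of half-maximal effect; 0% = enzyme reaction without inhibitor and -100% = no enzyme wells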
#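 Sfp 15 nM + cpd, 15 min RT; start w/ rhodamine-CoA 5 uM, BHQ-2-YbbR 12.5 uM (final); 50 mM Hepes pH 7.6, 10 mM MgCl2, 0.01% NP-40, 0.01% BSA; read 525/598 nm at 0 and 30 min.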
# G9a block – inhibitors of human histone lysine methyltransferase G9a. Q96KQ7. G9a H3K9 monomethylation, AlphaScreen, 2 h. AID 504332. Potency, µM (top dose mostly 102 µM), without a hit: top-dose activity, negative = inhibition, actives largely listed as inhibitors. 8.8% of 350,000 active; note: potency is the fitted concentration of half-maximal effect; nearly all actives have a fitted effect of over 75% in size
# Target sequence (Q96KQ7 913-1193 limits assumed): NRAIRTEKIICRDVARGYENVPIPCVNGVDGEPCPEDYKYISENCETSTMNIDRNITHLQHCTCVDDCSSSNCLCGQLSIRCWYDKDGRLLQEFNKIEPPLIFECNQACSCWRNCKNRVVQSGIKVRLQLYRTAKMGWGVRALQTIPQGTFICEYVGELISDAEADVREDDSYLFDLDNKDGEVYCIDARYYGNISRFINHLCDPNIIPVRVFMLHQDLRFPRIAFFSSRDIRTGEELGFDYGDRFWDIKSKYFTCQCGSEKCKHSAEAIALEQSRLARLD
#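 Readings reflect AlphaScreen signal from monomethyl-H3K9 antibody detection. HMT at 20 nM; substrate b-H3K9 500 nM; cofactor SAM 20 uM; 2 h RT reaction; compounds tested as titrations in qHTS with 15 min preincubation.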
# Tau fluor cs – counter-screen for tau fibril formation inhibitors; Potency, µM (doses to about 57.7 µM), inactives show top-dose activity change, negative = decrease; 0.93% of 280,000 active; tau K18 P301L Alexa594 fluorescence, heparin fibrillization; AID 1463; note: potency is the fitted concentration of half-maximal effect; nearly all actives have a fitted effect of over 55% in size
#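 Human tau K18 P301L (15 uM unlabeled, 0.24 uM Alexa 594-labeled) in 100 mM sodium acetate pH 7 with 20 uM heparin, 6 hr at 37 C. ThT 30 uM added, 1 hr ambient; Alexa 594 FP and total fluorescence read at 555/632 nm.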
# Tau fibril ThT – tau fibrillization inhibition (ThT binding); 2.1% of 270,000 active; recombinant tau K18 P301L (four-repeat tau fragment), heparin-induced fibrillization, ThT fluorescence; AID 1460; P10636; Potency, µM (top dose mostly 57.4 µM), inactives show at the top dose activity, negative = inhibition, usual class: inhibitors; note: potency is the fitted concentration of half-maximal effect; nearly all actives have a fitted effect of over 55% in size
# Target sequence (P10636 561-689 P618L limits assumed): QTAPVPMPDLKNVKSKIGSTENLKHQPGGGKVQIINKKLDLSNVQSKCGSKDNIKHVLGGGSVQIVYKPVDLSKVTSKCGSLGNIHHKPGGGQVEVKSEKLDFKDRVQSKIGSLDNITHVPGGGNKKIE
#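 Recombinant human tau K18 fragment […] carrying P301L, 15 uM unlabeled plus 0.24 uM Alexa 594-labeled, was fibrillized with 20 uM heparin in 100 mM sodium acetate pH 7 for 6 hr at 37 C; 30 uM ThT fluorescence read after 1 hr.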
# Coupling enz – inhibits coupling enzyme system, counter-screen for aldolase hits. coupling enzyme system counterscreen, AmpLite Red fluorescence. activity change, negative = inhibition, % at 58.2 µM, hits read low. 0.67% of 290,000 active; in the data active = activity change below about -30%
#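 Compounds tested against the coupling enzymes alone at 57.5 uM final; readout was AmpLite Red fluorescence (525/598 nm) after 20 min at RT.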
# Tau FP inhib – inhibitors of human tau fibril formation. AID 1468. Potency, µM (top dose mostly 57.7 µM), for the others: top-dose activity, negative = inhibition, hits mostly inhibitors. K18 P301L tau heparin fibrillization, Alexa594 FP, 6 h. P10636. 0.39% of 280,000 active; note: potency is the fitted concentration of half-maximal effect; nearly all actives have a fitted effect of over 55% in size
#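 Steps: dispense K18 P301L tau (15 uM plus 0.24 uM Alexa 594 tracer, final) in pH 7 sodium acetate; add compound; add heparin (20 uM final); incubate 6 hr, 37 C; add ThT (30 uM final); after 1 hr ambient, read FP.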
# Numbers without * were called inactive; ? = inconclusive; . = not tested or not shown; [ ] = dose if it differs, or a comment. Compounds with a hit are over-represented: about 11% of the library has one in this group of screens. Unless noted, calls come from the whole dose curve; as a rule, active = well fitted curve in the direction sought with a large enough effect; inconclusive = small, poorly fitted or top-dose-only effect, or another doubt; inactive = no such curve, though single readings can be large; an effect the other way counts as inactive or inconclusive. Unless noted, % is set by controls: 0 for no effect and ±100 for the full control effect.
SMILES,Sfp inh,G9a block,Tau fluor cs,Tau fibril ThT,Coupling enz,Tau FP inhib
Cc1sc(NC(=O)CN2CCCC2)nc1-c1ccc2c(c1)CCN2C(=O)c1cccc(F)c1,-4%,?,.,.,-1,.
Cc1ccc2[nH]c3c(NCc4ccccc4)ncnc3c2c1,-23%,-6%,.,.,-5,.
O=C1C[C@H](c2ccc(-c3ccccc3)cc2)N1S(=O)(=O)c1ccccc1[N+](=O)[O-],10%,.,.,.,16,.
COc1cccc(NC(=O)Nc2cc(C(=O)O)ccc2N2CC3CC(C2)c2cccc(=O)n2C3)c1 (centres undefined),3%,15%,.,.,.,.
N#C/C(=C\c1ccc(N2CCOCC2)o1)C(=O)NC1CCCCC1,45µM*,.,-20%,?,-5,2%
Cc1ccc(C(=O)/C=C/c2ccc3ncccc3c2)cc1,-17%,?,.,.,0,.
CCCCC/C=C\C/C=C\C/C=C\CCCCCCC(=O)NCC(=O)O,2%,.,-4%,-9%,3,2%
CC(C)c1nn2c(=O)cc(COc3cccc(NC(=O)c4ccco4)c3)nc2s1,11%,14%,.,.,.,.
Cc1ccc(O)c(CNn2cnnc2)c1,-2%,26%[59 µM],-5%,-5%,2,3%
CCOc1cccc(/C=C/c2ccc3cccc(O)c3n2)c1O,79µM*,-14%,.,.,-10,.
CCN(CC)c1ccc(/C=C2\C(=O)N(c3nnc(C)c(=O)[nH]3)N=C2C)cc1,10µM*,50µM*,6%,7.9µM*,-8,?
COc1ccc2nc(C)cc(Nc3ccc(C(=O)O)cc3)c2c1,-6%,22%[2.33 µM],.,.,0,.
CC(C)(C)C(=O)NC(=S)Nc1cccc(C(=O)O)c1,?,0%[0.501 µM],0%,6%,3,-5%
Cc1ccccc1NS(=O)(=O)c1cc(C(=O)NCc2ccncc2)ccc1Cl,7%,45µM*,.,.,-1,.
O=C(CSc1oc(-c2cccs2)nc1S(=O)(=O)c1ccc(F)cc1)NCC1CCCO1 (centres undefined),-16%,45µM*,-19%,-18%,0,-12%
CCOC(=O)C1CCCN(c2c(C(=O)c3ccccc3)cnc3ccc(F)cc23)C1 (centres undefined),.,?,-12%,?,.,3%
O=C(CSc1ccccc1C(=O)O)NCc1ccco1,17%,59%[59 µM],1%,0%,1,-4%
CCOc1ccc(-c2cc(N)n(S(=O)(=O)c3ccc(OC)c(OC)c3)n2)cc1,19%,-2%,?,-9%,-2,-11%
COc1cccc(CC2(CO)CCCN(Cc3[nH]c4ccc(C)cc4c3C)C2)c1 (centres undefined),-2%,45µM*,?,?,0,10%
CCN(CC)c1ccc(/C=C2\SC(=O)N(C(C)C)C2=O)o1,7.1µM*,7.1µM*,?,25µM*,-25,4%
Fc1ccccc1CSc1nnc(-c2cnccn2)n1Cc1ccco1,3%,-16%[59 µM],-3%,-4%,0,2%
O=C(NCC1CCN(c2ccc(S(=O)(=O)N3CCOCC3)cc2)CC1)c1ccc(Cl)cc1,-5%,?,-29%,-16%,0,1%
CCOc1ccc(NC(=O)COC(=O)CCN2C(=O)C3CC=CCC3C2=O)cc1OCC (centres undefined),.,4µM*,.,.,.,.
c1ccc([C@H]2NCCc3c2[nH]c2ccccc32)cc1,-9%,.,-10%[11.6 µM],-7%[11.5 µM],-1,10%[11.6 µM]
Cc1ccc(-c2nnn(CC(=O)N(c3cccc(F)c3)C(C(=O)NC(C)(C)C)c3ccco3)n2)o1 (centres undefined),-17%,50µM*,13%[2.34 µM],-4%,0,6%
SMILES,Sfp inh,G9a block,Tau fluor cs,Tau fibril ThT,Coupling enz,Tau FP inhib
CCOC(=O)/C(C#N)=C1\CC2CCC1(C)C2(C)C (centres undefined),40µM*,3.2µM*,-10%,-8%,6,-7%
Cc1ccc(OCC(O)Cn2nc(C)cc2C)cc1 (centres undefined),14%,20%,-4%,-7%,0,0%
O=C1CN(CC(=O)N2CCCCC2)c2ccccc2O1,-4%,?,?,28µM*,-17,?
O=C(Cn1cnc2c(cnn2-c2ccc(F)cc2)c1=O)NCc1ccco1,4%,-36%,-8%,-10%,0,-3%
CC1(C)CC(=O)C(C(C2=C(O)CC(C)(C)CC2=O)c2ccc(Cl)c([N+](=O)[O-])c2)C(=O)C1 (centres undefined),24%,?,-8%,?,5,11%
COc1cc(CN2CCN(C(c3ccccc3)c3ccccc3)CC2)cc(OC)c1OC,?,28µM*,.,.,1,.
CCc1ccccc1NC(=O)CN1C(=O)CCc2cc(S(=O)(=O)N3CCCCC3)ccc21,.,-33%[59 µM],-11%,-1%,.,0%
N#CC(C#N)C(c1ccsc1)c1c(-c2ccccc2)[nH][nH]c1=O (centres undefined),10%,1%[12.7 µM],-24%,?,-4,-7%
Cc1ccccc1CC1SC(N)=NC1=O (centres undefined),16%,32µM*,.,.,0,.
O=C(CN1CCCCC1)Nc1ccc(N2CCCCCC2)cc1,-21%,18µM*,-12%,?,-5,9%
CCCCn1c(SCC(=O)N2CCC(C)CC2)nc2cc(S(N)(=O)=O)ccc21,?,7.9µM*,-1%,-4%,-22,3%
O=S(=O)(NCc1cccc(Br)c1)c1ccc(-c2cc(C(F)(F)F)on2)s1,.,-7%[59 µM],10%,20%,.,?
CCCc1cc(=O)[nH]c(SCC(=O)N(CCOC)c2c(N)n(Cc3ccccc3)c(=O)[nH]c2=O)n1,.,50µM*,.,.,.,.
CCOC(=O)CSC1=C(C#N)C(c2ccc(F)cc2)C(C(C)=O)=C(C)N1 (centres undefined),?,?,-20%,?,-39*,-7%
COc1ccc(-c2[nH]c(-c3ccccc3)nc2SCC(=O)NC2CCCC2)cc1,-1%,-48%[59 µM],25µM*[quencher],?,-4,?
CCCc1nc2sc3ccccc3c(=O)c2c(=O)n1Cc1ccc(OC)cc1,?,.,-2%,?,5,-5%
Cc1ccccc1C(=O)NCCCn1ccnc1,13%,17%,.,.,-1,.
N=C1/C(=C/c2ccc(-c3cccc(C(=O)O)c3)o2)C(=O)N=C2SC=C(c3ccccc3)N12,-53%,40µM*,-7%,4.5µM*,-10,15%
C[C@H]1/C=C\CC(=O)NCc2cccc(c2)CNC(=O)N[C@H]1c1ccccc1,10%,.,-2%,-2%,4,-1%
COc1ccc(CNC(=O)c2ccc(Cn3cc(Cl)cn3)o2)cc1,-2%,14%,.,.,-1,.
COc1ccccc1N1CCN(/N=C/c2ccc(C(=O)O)cc2)CC1,18%,-8%,.,.,0,.
O=c1ccn(CCCBr)c(=O)[nH]1,20%,40µM*,-6%,-6%,4,0%
CCc1ccc(C2=NN(CCC(=O)NC(C)CCc3ccccc3)C(=O)CC2)cc1 (centres undefined),1%,-5%,-11%,-14%,4,-9%
